Reference: PubChem BioAssay (NCATS)
Results filed as inconclusive are left out. Active and inactive are the calls of the source. Calls follow the shape of the dose curve; as a rule, active = well fitted curve in the direction sought with a large enough effect; inconclusive = small, poorly fitted or top-dose-only effect, or another doubt; inactive = no such curve, though single readings can be large; an effect the other way counts as inactive or inconclusive.

Columns and labels:
[1] = HEK293 18hr Apoptosis Induction qHTS against the NCATS CANVASS Library (AID 1347357); also: 0% is about no effect
Outline: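 Luminescent caspase-3/7 signal is measured in HEK293 cells exposed for 18 hours to an 11-point concentration series; doxorubicin serves as the plate control.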

[2] = HPAF-II 12hr Apoptosis Induction qHTS against the NCATS CANVASS Library (AID 1347358); also: 0% is about no effect
Outline: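 HPAF-II cells (500/well, DMEM + 10% FBS) were exposed to compounds for 12 hours at 37 degrees C. Caspase-3/7 activity was then read by Caspase-Glo 3/7 luminescence after 15 min at room temperature.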

[3] = HEK293 24hr Apoptosis Induction qHTS against the NCATS CANVASS Library (AID 1347359); also: 0% is about no effect
Outline: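 HEK293 cells (500/well, DMEM + 10% FBS) were exposed to compounds in an 11-point series for 24 hours at 37 degrees C, then caspase-3/7 activity was read by Caspase-Glo DEVD luciferase luminescence after 15 min.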

[4] = HPAF-II 18hr Apoptosis Induction qHTS against the NCATS CANVASS Library (AID 1347360); also: 0% is about no effect
Outline: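 Apoptosis was scored as caspase-3/7 activity in HPAF-II pancreatic cancer cells treated 18 hours with an 11-point concentration series.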

[5] = HEK293 12hr Apoptosis Induction qHTS against the NCATS CANVASS Library (AID 1347361); also: 0% is about no effect
Outline: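 Apoptosis in HEK293 was scored as caspase-3/7 luminescence following 12 h treatment with a compound concentration series in qHTS format.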

[6] = test system: NAD(P)H diaphorase (Clostridium kluyveri); assay: Diaphorse counterscreen qHTS: Assay Interference Panel against the NCATS CANVASS Library (AID 1347362); also: 0% is about no effect
Outline: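 Clostridium kluyveri diaphorase in PBS with 0.01% Tween-20 was preincubated 15 min at room temperature in the dark with compounds (11-point series). Resorufin fluorescence (ex 525/20, em 598/25) was read 5 min after adding resazurin/NADH.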

[7] = target: Luciferin 4-monooxygenase (Photinus pyralis) (UniProt P08659); assay: Firefly luciferase counterscreen qHTS: Assay Interference Panel against the NCATS CANVASS Library (AID 1347363); also: series mostly up to about 57 µM; 0% is about no effect
Outline: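 Purified P. pyralis luciferase was added to compounds (11-point series) preincubated 15 min at room temperature with substrate containing 0.013 mM D-luciferin and 0.013 mM ATP; luminescence was read after 5 min.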

[8] = KB-3-1 Cancer Cell Toxicity qHTS against the NCATS CANVASS Library (AID 1347366); also: series mostly up to about 46 µM; % is scaled to controls: 0 for no effect and ±100 for the full control effect; nearly all actives have a fitted effect of over 75% in size
Outline: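 Seed KB-3-1 cells at 500/well in DMEM with 10% FBS, add compounds, incubate 72 hr at 37C and 5% CO2, then add CellTiter-Glo and read luminescence after 10 minutes.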

[9] = qHTS for ATAD5 Agonist screened against the NCATS CANVASS Library (AID 1347367);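 also: luciferase reporter driven by ATAD5 which rises upon DNA damage; 0% is about no effect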
Outline: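 Step one plated reporter cells and let them acclimate 5hr. Step two pinned compounds with MMS as positive and 0.46% DMSO as negative control. After 16hr incubation, fluorescence viability then luminescence were read.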

[10] = qHTS for ATAD5 Antagonist screened against the NCATS CANVASS Library (AID 1347370);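 also: HEK293T cells carrying an ATAD5 luciferase reporter co-treated with 10 µM 5-fluorouridine; series mostly up to about 46 µM; % is scaled to controls: 0 for no effect and ±100 for the full control effect; nearly all actives have a fitted effect of over 65% in size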
Outline: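 HEK293T cells with a stably integrated ATAD5-controlled luciferase reporter were exposed to compounds (11-pt) alongside 10 uM 5-fluorouridine as ATAD5 stabilizer for 16hr at 37C. Viability was read by CellTiter-Fluor fluorescence, then ATAD5 by luminescence.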

[11] = J3T Cancer Cell Toxicity qHTS against the NCATS CANVASS Library (AID 1347371);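 as to activity change, negative = cytotoxicity: J3T is a canine glioma cancer cell line seeded at 500 cells per well; series mostly up to about 46 µM; % is scaled to controls: 0 for no effect and ±100 for the full control effect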
Outline: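 J3T dog glioma cells (500 cells/well) were exposed to compounds in an 11-point series for 72 hr at 37C, 5% CO2. Cytotoxicity was read as ATP content by CellTiterGlo luminescence.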

[12] = target: Nuclear receptor subfamily 1 group I member 3 (Homo sapiens) (UniProt Q14994); assay: qHTS for Constitutive Androstane Receptor (CAR) Antagonist screened against the NCATS CANVASS Library (AID 1347372);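 also: cells stimulated with 50 nM CITCO agonist so inhibition reflects antagonism; series mostly up to about 46 µM; % is scaled to controls: 0 for no effect and ±100 for the full control effect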
Outline: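 HepG2 cells stably carrying hCAR and a CYP2B6-2.2kb luciferase reporter were exposed to compounds plus 50 nM CITCO for 24hr at 37C. CAR activity was read by ONE-Glo luminescence, with viability measured first by CellTiter-Fluor.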

[13] = target: Nuclear receptor subfamily 1 group I member 3 (Homo sapiens) (UniProt Q14994); assay: qHTS for Constitutive Androstane Receptor (CAR) Agonist screened against the NCATS CANVASS Library (AID 1347373);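 also: every well also contained 1.5 µM PK11195 alongside the test compound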; also: potency is read from the fitted curve at half-maximal effect; as to activation: 0% is about no effect
Outline: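 HepG2 cells stably expressing hCAR and a CYP2B6-2.2kb luciferase reporter were treated for 24hr at 37C with compounds (11-point qHTS) in the presence of 1.5uM PK11195. Reporter activation was read by ONE-Glo luminescence.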

[14] = qHTS for Hypoxia signaling pathway (HIF-1) agonists against the NCATS CANVASS Library (AID 1347375); also: 0% is about no effect
Outline: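 HRE-bla ME-180 cells (beta-lactamase reporter under hypoxia responsive element) in 0.5% dialyzed FBS medium, 5 h at 37C, then compound 17 h, 11-point qHTS series. CCF4-AM FRET substrate 2 h RT; 460/530 nm emission read.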

[15] = 10-beta competent E. coli microbial cell viability qHTS against the NCATS CANVASS Library (AID 1347376); also: series mostly up to about 46 µM; 0% is about no effect
Outline: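 10-beta competent E. coli (0.9 OD culture diluted to 0.2 OD) exposed to compounds in an 11-point qHTS series, incubated overnight at 37C, 5% CO2. Viability read as ATP by BacTiter-Glo luminescence after 20 min at room temperature.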

[16] = qHTS for Inflammasome Signaling Inhibitors: IL-1-beta AlphaLISA screen against the NCATS CANVASS Library (AID 1347379);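 also: human THP-1 cells primed with LPS then triggered with ATP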;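 as to activity change, negative = inhibition: secreted IL-1B measured as AlphaLISA emission at 615 nm; % is scaled to controls: 0 for no effect and ±100 for the full control effect; lower signal means less IL-1B release which is the wanted effect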
Outline: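 Human THP-1 cells were pretreated 1 hr at 37 °C with compounds (up to 57.5 uM final), then stimulated with LPS (250 ng/mL final) and ATP (1.25 mM final). Secreted IL-1B was read by AlphaLISA after 16 hr.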

[17] = Inflammasome Signaling qHTS Counterscreen: IL-1-beta AlphaLISA counterscreen against the NCATS CANVASS Library (AID 1347381);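 also: cell-free check with purified IL-1β in medium and no THP-1 cells; series mostly up to about 57 µM; 0% is about no effect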
Outline: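 To flag interference with the AlphaLISA read-out, a known amount of purified IL-1-beta (4 pg) replaced cell supernatant. Detection used anti-IL-1-beta acceptor beads, biotinylated antibody and streptavidin donor beads at room temperature.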

[18] = Cytotoxicity qHTS for assessment of Hepg2 cells membrane integrity screened against the NCATS CANVASS Library (AID 1347387)
Outline: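 HepG2 cells (2000/well) attached overnight at 37C, then received compounds in an 11-point series at 0.59 nM - 46 uM final for 5 hr. LDH release was detected fluorometrically (ex 560/em 590 nm) with CytoTox-ONE reagent after 10 min at room temperature.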

[19] = qHTS for activators of dead-cell proteases activity screened against the NCATS CANVASS Library (AID 1347392);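 also: luminescence from protease leaking out of membrane-damaged cells cleaving impermeant substrate; 0% is about no effect; rising signal means more cytotoxicity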
Outline: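 HepG2 cells (2000/well) attached 18 h at 37C, then exposed 5 h to compounds (11-point qHTS). Dead-cell protease activity read as luminescence from cell-impermeant AAF-aminoluciferin substrate after 15 min at room temperature.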

[20] = Viability qHTS for inhibitors of the SERCaMP assay screened against the NCATS CANVASS Library (AID 1347400); also: series mostly up to about 92 µM; % is scaled to controls: 0 for no effect and ±100 for the full control effect; nearly all actives have a fitted effect of over 70% in size
Outline: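 SH-SY5Y-GLuc SERCaMP MJH297-derived cells (1000 cells/well) were pre-incubated 4 h at 37C, then exposed to compounds for 48 h. Viability was read as CellTiter-Glo luminescence; bortezomib served as positive control.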

Luciferin 4-monooxygenase (Photinus pyralis), sequence (P08659 whole entry, looked up): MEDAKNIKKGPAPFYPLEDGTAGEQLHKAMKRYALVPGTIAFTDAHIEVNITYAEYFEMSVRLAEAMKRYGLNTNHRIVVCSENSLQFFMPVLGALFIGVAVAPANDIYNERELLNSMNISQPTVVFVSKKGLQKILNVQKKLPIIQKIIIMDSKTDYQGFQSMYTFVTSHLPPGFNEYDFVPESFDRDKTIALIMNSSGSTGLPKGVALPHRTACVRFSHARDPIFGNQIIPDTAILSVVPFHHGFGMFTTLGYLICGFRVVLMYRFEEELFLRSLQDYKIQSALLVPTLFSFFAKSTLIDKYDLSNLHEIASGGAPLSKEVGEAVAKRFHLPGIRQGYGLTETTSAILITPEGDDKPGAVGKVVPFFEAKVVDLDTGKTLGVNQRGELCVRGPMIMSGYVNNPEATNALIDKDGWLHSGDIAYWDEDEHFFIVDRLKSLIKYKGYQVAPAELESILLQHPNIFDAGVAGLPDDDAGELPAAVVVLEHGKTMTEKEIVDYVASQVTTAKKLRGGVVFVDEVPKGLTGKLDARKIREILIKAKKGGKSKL
Nuclear receptor subfamily 1 group I member 3 (Homo sapiens), sequence (Q14994 whole entry, looked up): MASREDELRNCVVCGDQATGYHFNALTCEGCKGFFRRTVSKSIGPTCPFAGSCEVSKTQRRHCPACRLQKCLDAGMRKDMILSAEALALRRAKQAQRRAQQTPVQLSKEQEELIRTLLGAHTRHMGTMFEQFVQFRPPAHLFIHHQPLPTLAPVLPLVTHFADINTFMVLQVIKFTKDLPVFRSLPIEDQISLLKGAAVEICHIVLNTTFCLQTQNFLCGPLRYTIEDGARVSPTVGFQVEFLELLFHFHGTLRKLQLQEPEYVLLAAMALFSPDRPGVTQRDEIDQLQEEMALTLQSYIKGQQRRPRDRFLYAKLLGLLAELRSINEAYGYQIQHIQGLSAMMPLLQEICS

COc1ccc([C@@H]2CC(=O)c3c(cc(O)c(C/C=C(\C)CCC=C(C)C)c3O)O2)cc1
active: Potency [13] 3.05 µM
inactive: caspase activation [1] 0.682% [at 9.19 µM] | caspase activation [2] 1.72% [at 9.19 µM] | activation [3] 2.74% [at 9.19 µM] | caspase activation [4] -1.9% [at 9.19 µM] | caspase activation [5] 1.23% [at 9.19 µM] | activity change, negative = inhibition [6] -4.24% [at 11.5 µM] | activity change, negative = inhibition [7] -12.4% [at 11.5 µM] | activity change, negative = cytotoxicity [8] -3.45% [at 9.19 µM] | activation [9] -1.01% [at 9.19 µM] | activity change, negative = inhibition [10] -0.0168% [at 9.19 µM] | outcome [11] inactive [at 9.19 µM] | activity change, negative = inhibition [12] 30.2% [at 9.19 µM] | activation [14] 1.16% [at 7.64 µM] | activity change, negative = cytotoxic [15] -2.49% [at 9.19 µM] | outcome [16] inactive [at 11.5 µM] | activity change, negative = inhibition [17] -7.89% [at 11.5 µM] | cytotoxicity (LDH release) [18] -0.251 [at 9.19 µM] | activation (cytotoxicity) [19] -1.61% [at 9.19 µM] | activity change, negative = cytotoxicity [20] -0.051% [at 18.4 µM]

CC[C@H](O)CCCCC[C@@H]1NC(=O)[C@H]2CCCCN2C(=O)[C@H]([C@H](C)CC)NC(=O)[C@H](Cc2cn(OC)c3ccccc23)NC1=O
inactive: Potency [1] | Potency [3] | Potency [4] | outcome [5] | Potency [6] | Potency [7] | Potency [8] | Potency [9] | Potency [13] | outcome [14] | outcome [15] | Potency [16] | outcome [17] | outcome [18] | Potency [19] | Potency [20]

CN1CC[C@@]2([C@@]34CCN(C)[C@@H]3Nc3ccccc34)c3ccccc3N[C@@H]12
inactive: Potency [1] | Potency [2] | Potency [3] | Potency [4] | outcome [5] | Potency [6] | Potency [7] | Potency [8] | Potency [9] | Potency [10] | Potency [11] | Potency [12] | Potency [13] | outcome [14] | outcome [15] | Potency [16] | outcome [17] | outcome [18] | Potency [19] | Potency [20]
